Inconclusive results are not listed. For part of these data: Entries with a potency or affinity are not part of this list. The source made the active and inactive calls.
Assays:
[1] = Ebola virus entry assay, blue channel fluorescence
[2] = Ebola virus entry assay, green fluorescence channel
[3] = Ebola virus entry assay, ratio channel readout
[4] = Ebola virus entry assay, blue channel fluorescence; remark: listed apart in the source
[5] = Ebola virus entry reporter assay, green channel fluorescence
[6] = Ebola virus entry cell assay, ratio channel
[7] = qHTS profiling of the MIPE4 collection as inhibitors of Plasmodium falciparum (DD2) proliferation (AID 743345; call rule not given here); settings: P. falciparum Dd2 in erythrocytes, SYBR Green DNA, 72 h; at 28.5 µM (top of the series) unless noted
Outline: (§1)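 Parasite DNA was quantified by SYBR Green I fluorescence (ex 485, em 535 nm) after overnight lysis in saponin/Triton buffer at room temperature. Cultures at 0.3% parasitemia and 2.5% hematocrit were first exposed to compound for 72 h at 37 C; signals were normalised to artemisinin (0.29 uM) and vehicle wells.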

[8] = qHTS profiling of the MIPE4 collection as inhibitors of Plasmodium falciparum (DD2) proliferation (Rep 2) (AID 743346; call rule not given here); settings: P. falciparum Dd2 in erythrocytes, SYBR Green DNA, 72 h; at 28.5 µM (top of the series) unless noted
Outline: as §1

[9] = qHTS profiling of the MIPE4 collection as inhibitors of Plasmodium falciparum (HB3) proliferation (AID 743347; call rule not given here); settings: P. falciparum HB3 in erythrocytes, SYBR Green DNA, 72 h; at 28.5 µM (top of the series) unless noted
Outline: as §1

[10] = High-throughput drug toxicity screening in the BPDCN cell line Cal-1 (AID 1224825; call rule not given here); settings: Cal-1 BPDCN cell viability, qHTS; at 45.8 µM (top of the series) unless noted
Outline: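 CellTiter-Glo luminescence after 48 h compound exposure; percent activity scaled with DMSO as 100% and bortezomib (9.2 uM final) as 0%. Cal-1 cells seeded at 500/well in RPMI, 10% FBS, no phenol red.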

[11] = qHTS assay for measurement of the activity of small molecule inhibitors on Zika virus induced Caspase-3 activity in human iPSC derived neural progenitor cells (hNPCs) (AID 1224857; active = well fitted inhibition curve with a large enough effect; also: nearly all actives have a fitted effect of over 65% in size); settings: hNPCs ZIKV-induced caspase-3/7, Caspase-Glo luminescence, 6 h; series mostly up to 45.7 µM
Outline: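 Percent inhibition of virus-induced caspase-3/7 luminescence (Caspase-Glo), scaled between uninfected cells and Zika-infected cells. hNPCs received compound 1 hr before ZIKV at 2 FFU/cell, with 6 hours infection at 37 C.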

[12] = qHTS assay for measurement of the activity of small molecule inhibitors on Zika virus induced Caspase-3 activity in human astrocytoma cells (AID 1224859; active = well fitted inhibition curve with a large enough effect); settings: SNB-19 ZIKV-induced caspase-3/7, luminescence, 6 h; series mostly up to 45.7 µM
Outline: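 Luminescent caspase-3/7 read-out (30 min reagent, room temperature) in human SNB-19 cells infected 6 h with ZIKV (2 FFU/cell) after 1 h compound pre-incubation; Data were normalised to uninfected and infected wells.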

[13] = Ebola virus entry assay, reporter ratio channel; AC50: Channel type: primary unless noted; outcome: Channel type: primary unless noted
[14] = Ebola virus entry assay, blue channel (ratio component)
[15] = Immunotoxin (SS1P) sensitization/mitigation study. Vehicle arm (DMEM) (AID 1159513; call rule not given here; also: potency is read from the fitted curve at half-maximal effect); settings: cell viability with vehicle (DMEM); series mostly up to 46.1 µM
[16] = Immunotoxin (HA22) sensitization/mitigation study. Vehicle arm (PBS) (AID 1159510; call rule not given here; also: potency is read from the fitted curve at half-maximal effect); settings: cancer cells viability with PBS vehicle (HA22 study); series mostly up to 46.1 µM

CCCCC(C)(O)C/C=C/[C@H]1[C@H](O)CC(=O)[C@@H]1CCCCCCC(=O)OC (stereo not given in full)
inactive: outcome [1] | outcome [2] | outcome [3] | outcome [4] | outcome [5] | outcome [6]

Nc1ccn([C@@H]2O[C@H](CO)[C@@H](O)C2O)c(=O)n1 (stereo not given in full)
inactive: outcome [1] | outcome [2] | outcome [3] | outcome [4] | outcome [6]

CC[C@H](C)C(=O)O[C@H]1C[C@H](O)C=C2C=C[C@H](C)[C@H](CC[C@@H](O)C[C@@H](O)CC(=O)O)[C@H]21
inactive: outcome [1] | outcome [2] | outcome [3] | outcome [4] | outcome [6]

Nc1nc(=O)n([C@@H]2CS[C@H](CO)O2)cc1F
inactive: outcome [1] | outcome [2] | outcome [3] | outcome [4] | outcome [6]

CCOC(=O)C1=C[C@@H](OC(CC)CC)[C@H](NC(C)=O)[C@@H](N)C1
97.7%: parasite growth remaining, % of DMSO control (lower = more inhibition) [7]
98.6%: growth, % of control [9]
101%: parasite growth, % of control (lower = inhibition) [8]
inactive: outcome [1] | outcome [2] | outcome [3] | outcome [4] | outcome [5] | outcome [6]

CCC(=O)NCCC1CCc2ccc3c(c21)CCO3 (stereo not given)
inactive: outcome [1] | outcome [2] | outcome [3] | outcome [4] | outcome [5] | outcome [6]

O=C(O)c1cc(N=Nc2ccc(O)c(C(=O)O)c2)ccc1O
inactive: outcome [1] | outcome [2] | outcome [3] | outcome [4] | outcome [6]

CN[C@H](CC(C)C)C(=O)N[C@H]1C(=O)N[C@@H](CC(N)=O)C(=O)N[C@H]2C(=O)N[C@H]3C(=O)N[C@H](C(=O)N[C@@H](C(=O)O)c4cc(O)cc(O)c4-c4cc3ccc4O)[C@H](O)c3ccc(c(Cl)c3)Oc3cc2cc(c3O[C@@H]2O[C@H](CO)[C@@H](O)[C@H](O)[C@H]2O[C@H]2C[C@](C)(N)C(O)[C@H](C)O2)Oc2ccc(cc2Cl)[C@H]1O (stereo not given in full)
inactive: outcome [1] | outcome [2] | outcome [3] | outcome [4] | outcome [5] | outcome [6]

OCC(S)CS (stereo not given)
inactive: outcome [1] | outcome [2] | outcome [3] | outcome [4] | outcome [5] | outcome [6]

C[C@]1(O)CC[C@H]2[C@@H]3CCC4=CC(=O)CC[C@]4(C)[C@@]3(F)[C@@H](O)C[C@@]21C
inactive: outcome [1] | outcome [2] | outcome [3] | outcome [4] | outcome [5] | outcome [6]

CC(=O)N=c1sc(S(N)(=O)=O)nn1C
inactive: outcome [1] | outcome [2] | outcome [3] | outcome [4] | outcome [6]

CO/N=C(/C(=O)N[C@@H]1C(=O)N2C(C(=O)O)=C(COC(N)=O)CS[C@H]12)c1ccco1
inactive: outcome [1] | outcome [2] | outcome [3] | outcome [4] | outcome [6]

C=C1C(=C/C=C2\CCC[C@]3(C)[C@@H]([C@H](C)CCCC(C)(C)O)CC[C@@H]23)C[C@@H](O)C[C@@H]1O
inactive: outcome [1] | outcome [2] | outcome [3] | outcome [4] | outcome [6]

COCC1=C(C(=O)OC(C)OC(=O)OC(C)C)N2C(=O)[C@@H](NC(=O)/C(=N\OC)c3csc(N)n3)[C@H]2SC1 (stereo not given in full)
inactive: outcome [1] | outcome [2] | outcome [3] | outcome [4] | outcome [6]

O=C1Nc2ccc(Cl)cc2C(c2ccccc2)=NC1O (stereo not given)
inactive: outcome [1] | outcome [2] | outcome [3] | outcome [4] | outcome [6]

CN[C@@H]1CCc2[nH]c3ccc(C(N)=O)cc3c2C1
inactive: outcome [1] | outcome [2] | outcome [3] | outcome [4] | outcome [6]

CO/N=C(\C(=O)N[C@@H]1C(=O)N2C(C(=O)O)=C(COC(C)=O)CS[C@H]12)c1csc(N)n1 (stereo in doubt)
inactive: outcome [1] | outcome [2] | outcome [3] | outcome [4] | outcome [6]

CN1C(=O)CC(=O)N(c2ccccc2)c2cc(Cl)ccc21
inactive: outcome [1] | outcome [2] | outcome [3] | outcome [4] | outcome [5] | outcome [6]

COc1ccnc(CS(=O)c2nc3cc(OC(F)F)ccc3[nH]2)c1OC (stereo not given)
inactive: outcome [1] | outcome [2] | outcome [3] | outcome [4] | outcome [6]

COc1cc(C)c(/C=C/C(C)=C/C=C/C(C)=C/C(=O)O)c(C)c1C
inactive: outcome [1] | outcome [2] | outcome [3] | outcome [4] | outcome [6]

NC(=O)[C@@H]1CCCN1C(=O)[C@H](Cc1cnc[nH]1)NC(=O)[C@@H]1CCC(=O)N1
inactive: outcome [1] | outcome [2] | outcome [3] | outcome [4] | outcome [6]

C=CC(N)CCC(=O)O (stereo not given)
inactive: outcome [1] | outcome [2] | outcome [3] | outcome [4] | outcome [5] | outcome [6]

CC(C)c1nc(N(C)S(C)(=O)=O)nc(-c2ccc(F)cc2)c1/C=C/C(O)CC(O)CC(=O)O (stereo not given)
inactive: outcome [1] | outcome [2] | outcome [3] | outcome [4] | outcome [5] | outcome [6]

COC(=O)C(c1ccccc1)C1CCCCN1 (stereo not given)
inactive: outcome [1] | outcome [2] | outcome [3] | outcome [4] | outcome [6]

Cc1nnc2n1-c1ccc(Cl)cc1C(c1ccccc1)=NC2
inactive: outcome [1] | outcome [2] | outcome [3] | outcome [4] | outcome [6]

CC(C)C[C@H](CN)CC(=O)O
89%: parasite growth, % of control (lower = inhibition) [8]
inactive: outcome [1] | outcome [2] | outcome [3] | outcome [4] | outcome [5] | outcome [6] | outcome [11] | outcome [12]
132%: viability (% of control) [10]

C[N+]1(C)[C@@H]2CC(OC(=O)C(O)(c3cccs3)c3cccs3)C[C@H]1[C@@H]1O[C@@H]12 (stereo not given in full)
inactive: outcome [1] | outcome [2] | outcome [3] | outcome [4] | outcome [6]

CCNC(=O)[C@@H]1CCCN1C(=O)[C@H](CCCN=C(N)N)NC(=O)[C@H](CC(C)C)NC(=O)[C@@H](CC(C)C)NC(=O)[C@H](Cc1ccc(O)cc1)NC(=O)[C@H](CO)NC(=O)[C@H](Cc1c[nH]c2ccccc12)NC(=O)[C@H](Cc1cnc[nH]1)NC(=O)[C@@H]1CCC(=O)N1
inactive: outcome [1] | outcome [2] | outcome [3] | outcome [4] | outcome [5] | outcome [6]

O=P(O)(O)C(Sc1ccc(Cl)cc1)P(=O)(O)O
inactive: outcome [1] | outcome [2] | outcome [3] | outcome [4] | outcome [6]

CC[C@H]1OC(=O)[C@H](C)C(=O)[C@H](C)[C@@H](O[C@@H]2O[C@H](C)C[C@H](N(C)C)[C@H]2O)[C@](C)(OC)C[C@@H](C)C(=O)[C@H](C)[C@H]2N(CCCCn3cnc(-c4cccnc4)c3)C(=O)O[C@]12C
inactive: outcome [1] | outcome [2] | outcome [3] | outcome [4] | outcome [6]

COc1cc(NS(C)(=O)=O)ccc1Nc1c2ccccc2nc2ccccc12
inactive: outcome [1] | outcome [2] | outcome [3] | outcome [5] | outcome [6]

CO[C@@H]1[C@@H](O[C@@H]2O[C@H](C)[C@@H](O[C@H]3C[C@@](C)(O)[C@@H](O)[C@H](C)O3)[C@H](N(C)C)[C@H]2O)[C@@H](CC=O)C[C@@H](C)[C@@H](O[C@@H]2CC[C@H](N(C)C)[C@@H](C)O2)/C=C/C=C/C[C@@H](C)OC(=O)C[C@H]1O
inactive: outcome [1] | outcome [2] | outcome [3]
active: AC50 [6] 11.2 µM

COc1ccc2c(c1)C13CCCC[C@@H]1C(C2)N(C)CC3 (stereo not given in full)
inactive: outcome [1] | outcome [2] | outcome [3] | outcome [6]

CC[C@H]1OC(=O)[C@H](C)[C@@H](O[C@H]2C[C@@](C)(OC)[C@@H](O)[C@H](C)O2)C(C)[C@@H](O[C@@H]2O[C@H](C)C[C@H](N(C)C)[C@@H]2O)[C@](C)(OC)C[C@@H](C)C(=O)[C@H](C)[C@@H](O)[C@]1(C)O (stereo not given in full)
inactive: outcome [2] | outcome [13] inactive [Channel type: confirmation] | outcome [14]
active: AC50 [1] 7.94 µM | AC50 [3] 7.95 µM | AC50 [6] 7.94 µM

CC(C)NCC(O)c1ccc(NS(C)(=O)=O)cc1 (stereo not given)
inactive: outcome [1] | outcome [2] | outcome [3] | outcome [6]

CO[C@H]1C[C@@H]2CC[C@@H](C)[C@@](O)(O2)C(=O)C(=O)N2CCCC[C@@H]2C(=O)O[C@H]([C@H](C)C[C@@H]2CC[C@H](OCCO)[C@H](OC)C2)CC(=O)[C@H](C)C=C(C)[C@@H](O)[C@@H](OC)C(=O)[C@H](C)C[C@H](C)C=CC=CC=C1C
inactive: outcome [1] | outcome [2] | outcome [3] | outcome [13] inactive [Channel type: confirmation] | outcome [14]
active: AC50 [6] 14.1 µM | Potency [15] 23.5 µM

Nc1nc(Cl)nc2c1ncn2[C@H]1C[C@H](O)[C@@H](CO)O1
active: Potency [16] 9.59 µM | Potency [15] 48.1 µM
inactive: outcome [1] | outcome [2] | outcome [3] | outcome [4] | outcome [6]

CN1[C@@H]2CC[C@H]1CC(OC(c1ccccc1)c1ccccc1)C2 (stereo not given in full)
inactive: outcome [2] | outcome [13] inactive [Channel type: confirmation] | outcome [14]
active: AC50 [1] 5.01 µM | AC50 [3] 3.55 µM | AC50 [6] 3.55 µM

OC[C@H]1O[C@@H](n2cnc3c2NC=NC[C@H]3O)C[C@@H]1O
inactive: outcome [1] | outcome [2] | outcome [3] | outcome [4] | outcome [6]

C[C@]12CC[C@@H]3c4ccc(OC(=O)N(CCCl)CCCl)cc4CC[C@H]3[C@@H]1CC[C@@H]2OP(=O)(O)O
47.6%: growth, % of control [9]
97.1%: parasite growth remaining, % of DMSO control (lower = more inhibition) [7]
82.9%: viability (% of control) [10]
inactive: outcome [1] | outcome [2] | outcome [3] | outcome [4] | outcome [6] | outcome [11] | outcome [12]
86.3%: parasite growth, % of control (lower = inhibition) [8]

CCN(CC)CC#CCOC(=O)C(O)(c1ccccc1)C1CCCCC1 (stereo not given)
inactive: outcome [1] | outcome [2] | outcome [3] | outcome [6]

CN1CCN2c3ncccc3Cc3ccccc3C2C1 (stereo not given)
inactive: outcome [1] | outcome [2] | outcome [3] | outcome [6]

CN=C1CN(O)C(c2ccccc2)=c2cc(Cl)ccc2=N1
active: AC50 [6] 12.6 µM
inactive: outcome [1] | outcome [2] | outcome [3] | outcome [5]
